From PubChem BioAssay (NCI)
Compounds without any hit were thinned out: in the full panel of roughly 83,000, 20% have a hit.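 Cell lines were cultured in 96-well plates, exposed to a single compound concentration, and assessed for percent growth 48 hours later.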 Calls of active or inactive are those of the source. The calls were made as follows: active = growth percent below 10; inactive = the rest.

Columns and labels:
Test in all cases: NCI-60 one-dose screen, 48 h (100 = growth as untreated, 0 = no growth, -100 = all killed)
Details in all cases: 10 µM unless noted
HCT-15 colon = test system: HCT-15 colon
HT29 colon = test system: HT29 colon
SNB-75 CNS = test system: SNB-75 CNS
SNB-19 CNS = test system: SNB-19 CNS
U251 CNS = test system: U251 CNS
PC-3 prostate = test system: PC-3 prostate
UACC-62 melanoma = test system: UACC-62 melanoma
LOX IMVI melanoma = test system: LOX IMVI melanoma
SK-MEL-28 melanoma = test system: SK-MEL-28 melanoma
SK-MEL-2 melanoma = test system: SK-MEL-2 melanoma
EKVX NSCLC = test system: EKVX NSCLC
SN12C renal = test system: SN12C renal
UO-31 renal = test system: UO-31 renal
TK-10 renal = test system: TK-10 renal
ACHN renal = test system: ACHN renal
CAKI-1 renal = test system: CAKI-1 renal
A498 renal = test system: A498 renal
CCRF-CEM leukemia = test system: CCRF-CEM leukemia
MOLT-4 leukemia = test system: MOLT-4 leukemia
SK-MEL-5 melanoma = test system: SK-MEL-5 melanoma

Measured: growth

Cn1nc(-c2ccccc2)c2c(-c3ccccc3)onc2c1=O
active: HT29 colon 1.6%
inactive: HCT-15 colon 38.3% | SNB-75 CNS 20.9% | SNB-19 CNS 34.3% | U251 CNS 25.2% | PC-3 prostate 32.4% | UACC-62 melanoma 38.1% | LOX IMVI melanoma 53.4% | SK-MEL-28 melanoma 74.5% | SK-MEL-2 melanoma 40.1% | EKVX NSCLC 54.2% | SN12C renal 45.4% | UO-31 renal 39.6% | TK-10 renal 53% | ACHN renal 58.4% | CAKI-1 renal 36.5% | A498 renal 24.6% | CCRF-CEM leukemia 20.9% | MOLT-4 leukemia 42.8%

COc1cccc(-c2nn(-c3ccccc3)cc2-c2ccnc(NCCCNS(=O)(=O)c3ccccc3)c2)c1
active: MOLT-4 leukemia 8.92%
inactive: HCT-15 colon 26.5% | HT29 colon 19% | SNB-75 CNS 62.1% | SNB-19 CNS 47.9% | U251 CNS 34% | PC-3 prostate 15.7% | SK-MEL-5 melanoma 11.3% | LOX IMVI melanoma 33.1% | SK-MEL-2 melanoma 29.7% | EKVX NSCLC 46.5% | SN12C renal 38.7% | UO-31 renal 13.8% | TK-10 renal 46.9% | ACHN renal 28.1% | CAKI-1 renal 48.4% | A498 renal 42.3% | CCRF-CEM leukemia 14.4%

COc1cccc(-c2nn(-c3ccccc3)cc2-c2ccnc(NCCCN)c2)c1
inactive: HCT-15 colon 56.7% | HT29 colon 86.2% | SNB-75 CNS 45.4% | SNB-19 CNS 48.9% | U251 CNS 38.9% | PC-3 prostate 47.7% | SK-MEL-5 melanoma 28.5% | LOX IMVI melanoma 54.8% | SK-MEL-2 melanoma 26.3% | EKVX NSCLC 66.7% | SN12C renal 50.9% | UO-31 renal 51.6% | TK-10 renal 72.2% | ACHN renal 82.7% | CAKI-1 renal 83.5% | A498 renal 42.3% | CCRF-CEM leukemia 29.3% | MOLT-4 leukemia 22.9%

COc1ccc(C(=O)c2ccc(C)cc2)c(OC)c1OC
inactive: HCT-15 colon 50.1% | HT29 colon 27% | SNB-75 CNS 64.7% | SNB-19 CNS 79.4% | U251 CNS 60.9% | PC-3 prostate 86.9% | UACC-62 melanoma 67.6% | LOX IMVI melanoma 83.6% | SK-MEL-28 melanoma 85% | SK-MEL-2 melanoma 60.3% | EKVX NSCLC 92.7% | SN12C renal 91.8% | UO-31 renal 72.6% | TK-10 renal 97.7% | ACHN renal 97.3% | CAKI-1 renal 64.8% | A498 renal 70.1% | CCRF-CEM leukemia 89% | MOLT-4 leukemia 46.8%

Cn1c2c(Cl)c(Cl)ccc2c2c(C#N)c[nH]c(=O)c21
inactive: HCT-15 colon 99% | HT29 colon 99.5% | SNB-75 CNS 91.9% | SNB-19 CNS 97.3% | U251 CNS 101% | PC-3 prostate 74.3% | UACC-62 melanoma 93.4% | LOX IMVI melanoma 91.9% | SK-MEL-28 melanoma 114% | SK-MEL-2 melanoma 97.3% | EKVX NSCLC 98.9% | SN12C renal 95.9% | UO-31 renal 89.9% | TK-10 renal 119% | ACHN renal 93.4% | CAKI-1 renal 71.1% | A498 renal 89.5% | CCRF-CEM leukemia 39.2% | MOLT-4 leukemia 95.7%

COc1cc(/C=C/c2cc(/C=C/c3ccc(O)c(OC)c3)n(-c3ccc(Cl)cc3)c(=O)n2)ccc1O
inactive: HCT-15 colon 85.4% | SNB-75 CNS 69.7% | SNB-19 CNS 91% | U251 CNS 75.5% | PC-3 prostate 77.3% | UACC-62 melanoma 80.6% | LOX IMVI melanoma 61.6% | SK-MEL-28 melanoma 81.6% | SK-MEL-2 melanoma 92.6% | EKVX NSCLC 78.1% | SN12C renal 80.8% | UO-31 renal 64.9% | TK-10 renal 118% | ACHN renal 83.1% | CAKI-1 renal 92.9% | A498 renal 102% | CCRF-CEM leukemia 44.2% | MOLT-4 leukemia 43%
active: HT29 colon -5.09%

CCCNc1nc(N(C)O)nc(N(C)O)n1
active: CCRF-CEM leukemia 6.78%
inactive: HCT-15 colon 26.5% | HT29 colon 40.7% | SNB-75 CNS 77.3% | SNB-19 CNS 38.3% | U251 CNS 27.8% | PC-3 prostate 51.9% | UACC-62 melanoma 31.5% | LOX IMVI melanoma 22.9% | SK-MEL-28 melanoma 41.4% | SK-MEL-2 melanoma 74.1% | EKVX NSCLC 36.9% | SN12C renal 47.1% | UO-31 renal 21.7% | TK-10 renal 65.1% | ACHN renal 14.5% | CAKI-1 renal 25% | A498 renal 22.3% | MOLT-4 leukemia 14.8%

O=C1c2cc3c(cc2-c2c1c1ccc(Cl)cc1c(=O)n2C[C@H](O)[C@@H](O)[C@H](O)CO)OCO3
inactive: PC-3 prostate 12.7% | EKVX NSCLC 20.5%
active: HCT-15 colon 0.364% | HT29 colon -14.4% | SNB-75 CNS -1.89% | SNB-19 CNS 7.77% | U251 CNS -26.9% | UACC-62 melanoma -86.9% | LOX IMVI melanoma -18.5% | SK-MEL-28 melanoma -18.8% | SK-MEL-2 melanoma -67% | SN12C renal -5.37% | UO-31 renal -71.6% | TK-10 renal -48.7% | ACHN renal -58.7% | CAKI-1 renal -8.82% | A498 renal -77% | CCRF-CEM leukemia 8.41% | MOLT-4 leukemia 2.33%

CC1(C)NC2=C(C(Nc3cccnc3)N1)C(c1ccc([N+](=O)[O-])cc1)C(C(=O)c1ccc(N=[N+]=[N-])cc1)O2 (configuration not stated)
inactive: HCT-15 colon 104% | HT29 colon 113% | SNB-75 CNS 96.2% | SNB-19 CNS 98.7% | U251 CNS 101% | PC-3 prostate 98.9% | UACC-62 melanoma 97.1% | SK-MEL-28 melanoma 103% | SK-MEL-2 melanoma 107% | EKVX NSCLC 99.8% | SN12C renal 101% | UO-31 renal 88.3% | TK-10 renal 97.1% | ACHN renal 102% | CAKI-1 renal 102% | A498 renal 108% | CCRF-CEM leukemia 98.8% | MOLT-4 leukemia 102%

COc1ccc(-c2cc(/C=C/C(=O)c3ccc(N)cc3)[nH]n2)cc1
inactive: HCT-15 colon 17% | HT29 colon 10.4% | SNB-19 CNS 27.6% | U251 CNS 14.4% | PC-3 prostate 26.4% | UACC-62 melanoma 24.7% | SK-MEL-28 melanoma 34.6% | SK-MEL-2 melanoma 22.4% | SN12C renal 18.4% | UO-31 renal 39.6% | TK-10 renal 41.8% | ACHN renal 26.9% | CAKI-1 renal 38.7%
active: SNB-75 CNS -0.764% | A498 renal -16.8%

O=C1C(Cl)=C(Nc2ccc(S(=O)(=O)c3ccc(NC4=C(Cl)C(=O)c5ccccc5C4=O)cc3)cc2)C(=O)c2ccccc21
inactive: HT29 colon 32.6% | SNB-75 CNS 57.7% | SNB-19 CNS 44.8% | PC-3 prostate 15.8% | UACC-62 melanoma 12.5% | SK-MEL-28 melanoma 14.2% | EKVX NSCLC 59.1% | SN12C renal 56.2% | A498 renal 66.2% | CCRF-CEM leukemia 21.1% | MOLT-4 leukemia 19%
active: HCT-15 colon 0.496% | U251 CNS 5.68% | UO-31 renal -62.4% | TK-10 renal -58.7% | ACHN renal -7.78% | CAKI-1 renal -21.3%

N#CC1c2ccccc2-c2ccccc2N1C(=O)c1ccccc1 (configuration not stated)
active: A498 renal 8.67%
inactive: HCT-15 colon 12.4% | HT29 colon 12.3% | SNB-75 CNS 39.8% | SNB-19 CNS 53.6% | U251 CNS 18.4% | PC-3 prostate 26.6% | UACC-62 melanoma 22.3% | LOX IMVI melanoma 29.9% | SK-MEL-28 melanoma 58.3% | SK-MEL-2 melanoma 72.7% | EKVX NSCLC 29.5% | SN12C renal 33.3% | UO-31 renal 42.5% | TK-10 renal 63.9% | ACHN renal 30.1% | CAKI-1 renal 37.4% | CCRF-CEM leukemia 41.7% | MOLT-4 leukemia 35.8%

COc1ccc(NC(=O)c2ccc3c(c2)nc(-c2cc4ccccc4[nH]c2=O)n3-c2cc(C(C)(C)C)[nH]n2)cc1
inactive: HCT-15 colon 95.5% | HT29 colon 106% | SNB-75 CNS 76.2% | SNB-19 CNS 75.4% | U251 CNS 85.6% | PC-3 prostate 79.1% | UACC-62 melanoma 85.6% | SK-MEL-28 melanoma 93.2% | SK-MEL-2 melanoma 99.7% | SN12C renal 93.2% | UO-31 renal 86.3% | TK-10 renal 107% | ACHN renal 97.1% | CAKI-1 renal 97.2% | A498 renal 85.8% | MOLT-4 leukemia 63.1%

COC(=O)C(Cc1ccccc1)n1cc(COc2nc(Cl)nc(Nc3ccc(Cl)cc3)n2)nn1 (configuration not stated)
inactive: HCT-15 colon 91% | HT29 colon 95.5% | SNB-75 CNS 104% | SNB-19 CNS 98.2% | U251 CNS 94.1% | PC-3 prostate 101% | UACC-62 melanoma 93.1% | SK-MEL-28 melanoma 107% | SK-MEL-2 melanoma 97.2% | EKVX NSCLC 95.4% | SN12C renal 96.5% | UO-31 renal 72.6% | TK-10 renal 104% | ACHN renal 102% | CAKI-1 renal 92.1% | A498 renal 61.6% | CCRF-CEM leukemia 96.5% | MOLT-4 leukemia 91.3%

Cc1oc(-c2ccccc2Cl)cc1C(=O)Nc1ccc(S(N)(=O)=O)cc1
inactive: HCT-15 colon 103% | HT29 colon 108% | SNB-75 CNS 89.9% | SNB-19 CNS 99.1% | U251 CNS 94.9% | PC-3 prostate 107% | UACC-62 melanoma 95.8% | SK-MEL-28 melanoma 101% | SK-MEL-2 melanoma 104% | EKVX NSCLC 91.9% | SN12C renal 98.2% | UO-31 renal 88.7% | TK-10 renal 126% | ACHN renal 106% | CAKI-1 renal 93.9% | A498 renal 105% | CCRF-CEM leukemia 96.2% | MOLT-4 leukemia 96.3%

CCN(CC)c1ccc(/C=C/c2cc(C)c3ccccc3n2)cc1
active: HT29 colon 8.05%
inactive: HCT-15 colon 29.8% | SNB-75 CNS 42.7% | SNB-19 CNS 59.7% | U251 CNS 43% | PC-3 prostate 65% | UACC-62 melanoma 38.4% | LOX IMVI melanoma 52.2% | SK-MEL-28 melanoma 55.1% | SK-MEL-2 melanoma 72.9% | EKVX NSCLC 92.8% | SN12C renal 60% | UO-31 renal 66.6% | TK-10 renal 70.3% | ACHN renal 60.8% | CAKI-1 renal 51.9% | A498 renal 51.7% | CCRF-CEM leukemia 53.4% | MOLT-4 leukemia 23.5%

Cc1cc(Cl)nc(N(CCNc2ccnc3cc(Cl)ccc23)Cc2ccco2)n1
inactive: HCT-15 colon 35.7% | HT29 colon 30.3% | SNB-75 CNS 81.5% | SNB-19 CNS 37.9% | U251 CNS 17.9% | PC-3 prostate 34.1% | LOX IMVI melanoma 22.5% | SK-MEL-2 melanoma 55.8% | EKVX NSCLC 63.6% | SN12C renal 33.5% | TK-10 renal 64% | ACHN renal 17.7% | A498 renal 70.2%
active: SK-MEL-28 melanoma 3.02% | UO-31 renal -33.5% | CCRF-CEM leukemia 8.24% | MOLT-4 leukemia 6.36%
